Only some compounds are listed: those with a hit (about 21% of all), similar ones and a draw of the others.
IL-1B inflam inh – inflammasome signaling inhibition, IL-1 beta readout. THP-1 LPS/ATP IL-1B secretion, AlphaLISA, 16 h; hits give low values. activity change, % at 57.5 µM. actives 4.7% (n = 360,000). AID 743279; in the data active means activity change below about -50%; inconclusive means mostly about -30% to -49%; further: on the % scale 0 is the no-effect control and ±100 the full control effect
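THP-1 cells pretreated 1 hr with compounds (up to 57.5 uM final), then stimulated with LPS (250 ng/mL final) plus ATP (1.25 mM final); secreted IL-1B measured by AlphaLISA after 16 hr, decreased signal indicating inhibition.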
D3 ag – agonists of human D3 dopamine receptor | max activation, % | AID 652048 | P35462 | actives 0.58% (n = 410,000) | D3R DiscoveRx beta-arrestin cells, luminescence, 90 min; in the data active means max activation above about 30%; further: 0% is about no effect
Target sequence (P35462 whole entry, looked up): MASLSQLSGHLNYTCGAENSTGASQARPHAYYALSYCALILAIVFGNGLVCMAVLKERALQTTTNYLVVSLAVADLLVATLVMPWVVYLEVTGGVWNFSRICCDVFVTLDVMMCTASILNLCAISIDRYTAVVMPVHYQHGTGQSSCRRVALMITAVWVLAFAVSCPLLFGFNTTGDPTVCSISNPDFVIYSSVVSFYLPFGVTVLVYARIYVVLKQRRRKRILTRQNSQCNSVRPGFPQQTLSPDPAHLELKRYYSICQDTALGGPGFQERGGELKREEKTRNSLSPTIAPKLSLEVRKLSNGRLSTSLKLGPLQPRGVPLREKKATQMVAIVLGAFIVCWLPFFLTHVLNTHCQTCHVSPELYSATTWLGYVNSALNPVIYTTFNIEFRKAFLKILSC
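Agonist-mode cell screen: cells plated at 1500/well and incubated overnight at 37 °C, then exposed to library compounds for 90 min at 37 °C. Detection reagent was added for 30–60 min at room temperature, and luminescence was read.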
TDP1 cell CPT – growth inhibition of DT40 Tdp1-/-;hTDP1 cells with camptothecin (screen for TDP1 inhibitors); Potency, µM (highest dose often 46.2 µM), without a hit: at the highest dose activity change, negative = growth inhibition, usual class: inhibitors; AID 686979; actives 12% (n = 420,000); chicken DT40 Tdp1-/-;hTDP1 cells + 20 nM CPT, ATP luminescence, 48 h; further: potency means the concentration at half of the fitted maximal effect; on the % scale 0 is the no-effect control and ±100 the full control effect; nearly all actives have a fitted effect of over 55% in size
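Chicken DT40 Tdp1-/- cells stably complemented with human TDP1 were seeded at 400 cells/well in medium containing 20 nM camptothecin, exposed to pin-transferred compounds, and grown at 37 °C for at least 48 hr. Viability was read as ATP luminescence.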
ClpP mod – qHTS Assay for Activators of ClpP; actives 1.9% (n = 340,000); purified B. subtilis ClpP, FRET peptide cleavage, 20 min; Potency, µM (highest dose often 57.5 µM), inactives show at the highest dose activity change, negative = active; ATP-dependent Clp protease proteolytic subunit (Bacillus subtilis (strain 168)), P80244; active means well fitted falling curve with a large enough effect; inconclusive means small, poorly fitted or top-dose-only effect; inactive means no such curve, though single readings can be large or run the other way; further: potency means the concentration at half of the fitted maximal effect; the source files actives as falling curves though it sought activators and does not explain the sign; nearly all actives have a fitted effect of over 65% in size
Target sequence (P80244 whole entry, looked up): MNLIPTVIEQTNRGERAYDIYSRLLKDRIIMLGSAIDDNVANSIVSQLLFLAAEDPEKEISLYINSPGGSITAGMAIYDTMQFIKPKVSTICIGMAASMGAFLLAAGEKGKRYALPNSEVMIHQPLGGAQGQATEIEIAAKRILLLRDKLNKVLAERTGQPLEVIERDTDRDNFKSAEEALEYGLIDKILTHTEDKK
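FRET quenching reversal measured ClpP activation: 10 microg/mL B. subtilis ClpP at pH 8 with the FRET-FV decapeptide, read at 430 nm after 320 nm excitation. The 20-min minus 0-min signal was scaled between DMSO/no-enzyme wells and ADEP (5.8 microM final).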
TDP1 cell noCPT – qHTS for Inhibitors of human tyrosyl-DNA phosphodiesterase 1 (TDP1): qHTS in cells in absence of CPT; Potency, µM (highest dose often 46.2 µM), inactives show at the top dose activity change, negative = growth inhibition, hits mostly inhibitors; DT40 Tdp1-/- hTDP1 cells, no CPT, ATP luminescence, 48 h; actives 15% (n = 420,000); further: potency means the concentration at half of the fitted maximal effect; on the % scale 0 is the no-effect control and ±100 the full control effect; nearly all actives have a fitted effect of over 55% in size
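Cells were dispensed at 400 per well, compounds added by pin tool, plates incubated ≥48 hr at 37 °C, then CellTiter-Glo added for 30 min at room temperature before luminescence reading. Line: DT40 Tdp1-/- complemented with hTDP1; camptothecin omitted.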
D3 antag – D3 dopamine receptor (human) antagonism | D3R cells, DiscoveRx beta-arrestin luminescence, antagonist mode; hits give low values | max response, negative = inhibition, % | actives 2.5% (n = 360,000); in the data active means max response below about -50%; inconclusive means no clear call, values can overlap the other calls; further: on the % scale 0 is the no-effect control and ±100 the full control effect
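Cells plated overnight at 1500 cells/well, then exposed to library compounds with dopamine controls for 90 minutes at 37 degrees C. DiscoveRx reagent added for 30–60 minutes at room temperature; luminescence read, quantitative HTS format.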
Active calls of the source: *; u = inconclusive; x = not tested or not shown; ! = repeats disagree; [ ] = dose if it differs, or a comment. Unless noted, the call rests on the fitted dose curve; in most records, active means well fitted inhibition curve with a large enough effect; inconclusive means small, poorly fitted or top-dose-only effect; inactive means flat fitted curve, though single readings scatter.

SMILES	IL-1B inflam inh	D3 ag	TDP1 cell CPT	ClpP mod	TDP1 cell noCPT	D3 antag
COC(=O)C1=C(c2cccc(Cl)c2)C[C@@H]2CC[C@H]1N2C(=O)NCC1CC1	22	-6	16µM*	-4%	u	-20
c1cc2c(cc1[C@H]1OC[C@H]3[C@@H]1CO[C@H]3c1ccc3c(c1)OCO3)OCO2	-21	-11	u	3%	u	-22
O=C(Cc1c(Cl)cccc1Cl)N1CCN(Cc2ccccc2)CC1	-12	-20	-1%	-4%	u	-51*
N#Cc1cccc(NC(=O)N2CC[C@@]3(CCCN(C(=O)Oc4ccccc4)C3)C2)c1	x	x	-4%	x	u	x
Oc1ccc(Cl)cc1Cc1ccccc1	12	-4	31µM*	-1%	22µM*	0
C/C(=N\N1CCCCCC1)c1c(O)n(C2CCCCC2)c(=O)[nH]c1=O	37	10	-17%	x	u	9
COc1ccc(OCC(=O)N2CCN(Cc3cc(=O)n4nc(-c5ccccc5C)sc4n3)CC2)cc1	x	-5	15µM*	-2%	10µM*	x
CC(=O)OCC(=O)C1CCC2C3CC=C4CC(O)CC[C@@]4(C)C3CC[C@]12C (stereo partly specified)	x	x	2%	x	-1%	x
N#Cc1cc([N+](=O)[O-])ccc1NC(=O)c1cccn(Cc2cccc(F)c2)c1=O	x	-12	-18%	-4%	-5%	x
CC12CCC(=O)C=C1C=CC1C2CCC2(C)C(O)CCC12 (stereo unspecified)	31	0	6%	x	-27%	1
CCCCn1c(O)c(C(CC)=Nc2ccc(OCC)cc2)c(=O)[nH]c1=O	28	0	18µM*	-9%	21µM*	18
CCN(CC)c1nc2ccccc2nc1C(=O)Nc1cccc(C(C)=O)c1	x	-3	u	1%	u	x
CCCCOP(=O)(OCCCC)/C(C#N)=C(/C)O	19	5	-2%	-2%	2%	0
c1ccc(CCN2CCCC2)cc1	x	x	-1%	2%	-7%	x
O=C1NC(=O)N(c2ccccc2)C(=O)/C1=C/c1coc2ccc(O)cc2c1=O	-20	-4	23µM*	3%	15µM*	13
COc1ccccc1CNC(=O)CCC(=O)N1C[C@H]2C[C@@H](C1)c1cccc(=O)n1C2	14	1	4%	-1%	-4%	37
Cn1c2ccccc2c2c(C(=O)N3CCC4(CC3)OCCO4)cn(C3CCCCC3)c(=O)c21	17	-14	u	18µM*	u	19
COc1ccc2nc(-c3ccc(CN4CCC(n5c(=O)[nH]c6ccccc65)CC4)cc3)c(-c3ccccc3)nc2c1	-61*	-14	18µM*	-27%	15µM*	-53*
C[C@@H](NC(=O)C[C@@H]1C[C@@H]2c3cc(NS(=O)(=O)c4ccc(F)cc4)ccc3O[C@@H]2[C@@H](CO)O1)c1ccccc1	14	-1	u	1%	u	34
O=C(C1CCN(c2nc3ccc(Br)cc3s2)CC1)N1CCC2(CC1)OCCO2	-29	8	12µM*	-3%	12µM*	-15
CN1CCC2(CC1)C(C#N)=C(N)NC(S)=C2C#N	15	2	u	-13%	2%	6
O=C(c1c[nH]cc1-c1ccccc1)c1cccc2ccccc12	-15	-9	18µM*	0%	15µM*	-15
O=C1NS(=O)c2cc([N+](=O)[O-])cc([N+](=O)[O-])c21 (stereo unspecified)	2	-4	-28%	0%	u	-11
O=P(Oc1ccccc1)(N1CCOCC1)N1CCOCC1	-2	-10	3%	x	7%	4
C[C@H](CO)N1C[C@H](C)[C@H](CN(C)C(=O)Nc2cccc3ccccc23)Oc2c(NC(=O)c3ccc(-c4nccs4)cc3)cccc2C1=O	-7	6	u	-11%	u	24
SMILES	IL-1B inflam inh	D3 ag	TDP1 cell CPT	ClpP mod	TDP1 cell noCPT	D3 antag
CN(C)c1ccc([P+](=O)c2ccc(N(C)C)cc2)cc1	-21	7	u	x	21µM*	8
O=CC1=C(N2CCOCC2)/C(=C\c2ccccc2)CC1	u	3	u	x	u	-11
CN(C)C=C1C(=O)N(C2CCCCC2)C(=O)N(C2CCCCC2)C1=O	-7	3	16µM*	0%	u	-21
NCCc1c[nH]c2ccccc12	-13	-38	u	-9%	-28%	u
O=C(CN1C(=O)CN=C(c2ccccc2)c2ccccc21)Nc1cccc(C(F)(F)F)c1	x	7	u	2%	u	x
CCC(CC)NCc1c[nH]c2ccccc12	4	-6	4.1µM*	1%	3.7µM*	1
COC(=O)C1=C(c2ccc(OC)c(OC)c2)C[C@@H]2CC[C@H]1N2C(=O)NC(C)C	14	3	9%	0%	-20%	39
CCOC(=O)C(O)(c1ccc(NC(=S)NC(=O)c2ccc(Cl)cc2Cl)cc1)C(F)(F)F (stereo unspecified)	u	-11	u	-2%	26µM*	u
CCCOC(=O)c1c(N)n(Cc2cccs2)c2nc3ccccc3nc12	-3	0	18µM*	u	u	0
O=c1[nH]cc(N(CCCl)CCCl)c(=O)[nH]1	x	1	-17%	x	-15%	x
O=S(=O)(c1cc(Cl)cc(Cl)c1)N1Cc2cc(-c3ccccc3)ccc2-n2nncc2C1	10	-1	u	-3%	u	-10
CCCCn1c(N)c(N(CC(C)C)C(=O)c2cc(Br)c(Br)s2)c(=O)[nH]c1=O	-26	-7	u	4%	23µM*	-1
Oc1ccc(Cl)cc1Cc1cc(Cl)ccc1O	2	28	15µM*	-1%	15µM*	37
C[C@H](CO)N1C[C@H](C)[C@H](CN(C)C(=O)N[C@H](C)c2ccccc2)OCc2ccccc2-c2c(n(C)c3ccccc23)C1=O	-5	-3	23µM*	-3%	16µM*	-20
CCOCC1(CCc2ccccc2)C(=O)NC(=S)NC1=O	0	-6	9%	-2%	7%	-27
Cc1nn(C(C)(C)C)c(C)c1/C=N/OC(=O)Nc1ccc(Cl)cc1	-94*	-9	u	x	u	-18

Assay outcomes: PubChem BioAssay, National Center for Advancing Translational Sciences (NCATS)
